# In the library only some 2.4% were active in any assay of this set; here they are far more common.
# D2 ag-1 = Beta-Arrestin HTS for Positive Allosteric Modulators of the Human D2 Dopamine Receptor: Agonists | activation, % (no concentration beside the values) | DiscoveRx PathHunter D2 beta-arrestin, luminescence, 90 min; 100% = 57 uM dopamine signal | actives 0.084% (n = 360,000); in the data active = activation above about 40%; inconclusive = between about 15% and that limit
#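 Agonist mode: compounds alone added to overnight-plated D2 PathHunter cells for 90 min at 37 C, with 57 uM final dopamine (EC100) defining full response. Beta-arrestin recruitment detected by chemiluminescent reagent, read after 1 h at ambient temperature.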
# D2 PAM-1 = HTS Assay for Positive Allosteric Modulators of the Human D2 Dopamine Receptor: Primary Screen for Potentiators; D(2) dopamine receptor (Homo sapiens), P14416; HEK293 T-REx D2, calcium flux, EC20 dopamine potentiation; potentiation, % at 10 µM; actives 0.34% (n = 340,000); AID 485347, 2010;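 active = potentiation over 3 SD above the plate norm, cut at about 30% in these data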
#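 Primary screen. Calcium kinetics in induced HEK293 T-REx D2 cells: compound pre-addition 180 s, EC20 dopamine, 180 s more.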
# D2 antag = HTS Assay for Allosteric Antagonists of the Human D2 Dopamine Receptor: Primary Screen for Antagonists; actives 2% (n = 340,000); D(2) dopamine receptor (Homo sapiens), P14416; inhibition, % at 10 µM; HEK293 TREx D2 cells, calcium flux, dopamine EC80; in the data active = inhibition above about 30%; inactive = below that, where a call was filed
#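 Inhibition of EC80 dopamine-driven calcium flux, recorded kinetically, defines activity here; cells are a tetracycline-induced HEK293 T-REx line expressing force-coupled D2.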
# D2 ag-2 = HTS Assay for Allosteric Agonists of the Human D2 Dopamine Receptor: Primary Screen for Agonists; D(2) dopamine receptor (Homo sapiens), P14416; HEK293 T-REx D2 cells, calcium flux agonist mode; activation, % at 2 µM; actives 0.53% (n = 340,000);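 active = activation over 3 SD above normal in the single-dose calcium agonist read, cut at about 30% in these data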
#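 HEK293 Trex D2 cells, tetracycline-induced, o/n 30 C 5% CO2; no-wash Ca dye, RT 30–90 min; 10-cycle baseline, 23 nl cpd added, kinetic Ca read 180 s; agonist hits = positive Ca response.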
# D2 PAM-2 = Beta-Arrestin HTS for Positive Allosteric Modulators of the Human D2 Dopamine Receptor: Potentiators | D(2) dopamine receptor (Homo sapiens), P14416 | DiscoveRx D2 beta-arrestin cells, luminescence, 90 min; 100% = 57 uM dopamine signal | potentiation, % (test concentration not listed) | actives 0.23% (n = 360,000) | AID 624464, 2012; in the data active = potentiation above about 50%; inconclusive = mostly about 30% to 49%
#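 D2 cells co-treated with compound plus 50 nM dopamine (EC20) for 90 min at 37 deg C to detect potentiation. Beta-arrestin recruitment was read as enzyme-fragment luminescence after 1 h at ambient temperature. Full response was set by 57 uM dopamine.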
# B2AR arrestin = qHTS assay of beta-arrestin-biased ligands of beta2-adrenergic receptor | Beta-2 adrenergic receptor (Homo sapiens), P07550 | beta-arrestin recruitment to beta2AR, cell-based reporter | Potency, µM (highest dose often 46.1 µM), hits mostly activators | actives 0.02% (n = 330,000); active = well fitted activation curve with a large enough effect; inconclusive = small, poorly fitted or top-dose-only effect; note: nearly all actives have a fitted effect of over 65% in size
# Target sequence (P07550 whole entry, looked up): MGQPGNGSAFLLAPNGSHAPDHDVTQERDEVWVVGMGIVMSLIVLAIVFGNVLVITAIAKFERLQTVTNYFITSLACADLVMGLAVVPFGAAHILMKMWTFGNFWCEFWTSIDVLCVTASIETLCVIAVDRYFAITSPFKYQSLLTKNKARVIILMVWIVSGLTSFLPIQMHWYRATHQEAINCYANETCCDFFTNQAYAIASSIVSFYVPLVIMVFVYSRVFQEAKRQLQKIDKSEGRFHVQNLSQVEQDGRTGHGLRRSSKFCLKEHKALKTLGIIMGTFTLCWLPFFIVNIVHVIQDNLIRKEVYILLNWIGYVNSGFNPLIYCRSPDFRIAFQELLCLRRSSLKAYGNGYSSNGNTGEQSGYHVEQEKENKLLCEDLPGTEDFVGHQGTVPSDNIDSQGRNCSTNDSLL
# A number is an active result; . = inactive; ? = inconclusive; / = no result given.
SMILES,D2 ag-1,D2 PAM-1,D2 antag,D2 ag-2,D2 PAM-2,B2AR arrestin
CC(C)(C)n1nnnc1CN1CCN2CCCC2C1 (centres undefined),.,.,36.8,.,.,.
O=C(NCc1ccccc1)c1n[nH]nc1-c1ccccc1O,.,.,31,.,.,.
Cc1ccc(N(C(=O)c2sc(C)nc2C)C(C(=O)NCc2ccco2)c2ccccc2)cc1 (centres undefined),.,.,44,.,.,.
Cn1c(N)c(N=O)c(=O)n(C)c1=O,.,.,.,.,.,.
CCOC(=O)N1CCN(C(=O)C2CCN(S(=O)(=O)c3cc(OC)ccc3OC)CC2)CC1,.,.,.,.,.,.
COc1ccc(N2CCN(C(=O)CCC(=O)N3CC(C)Oc4ccccc43)CC2)cc1 (centres undefined),.,.,.,.,.,.
CC(NC(=O)c1ccc2c(c1)OCO2)C(c1cccs1)N1CCOCC1 (centres undefined),.,.,.,.,.,.
O=C(COC(=O)Cc1ccccc1F)NCCNC(=O)COC(=O)Cc1ccccc1F,.,.,.,.,.,.
Cc1ccc(NC(=O)Cn2c(=O)oc3cc(S(=O)(=O)NCc4ccccc4)ccc32)cc1,/,.,/,/,/,/
CC(=O)c1c(C)[nH]c(C(=O)CN(C)CC(=O)Nc2ccccc2Cl)c1C,.,/,/,/,.,.
Cc1ccc(S(=O)(=O)CCN2CCC(O)(c3ccccc3)CC2)cc1,.,.,.,.,.,.
Cc1ccc(NC(=O)CN(C)C(=O)c2ccc(COc3ccccc3)cc2)cc1,.,.,.,.,.,.
O=C(Nc1cccnc1Cl)c1cc(-c2ccc(F)cc2)on1,.,34,.,.,.,.
CS(=O)(=O)N(CC(=O)Nc1ccc2c(c1)OCO2)c1ccccc1,.,.,.,.,.,.
COc1ccccc1C(=O)Nc1nc(-c2ccc(S(=O)(=O)N3CCOCC3)cc2)cs1,.,.,.,.,56,.
N#C/C(=C\c1ccncc1)c1nc2ccccc2[nH]1,.,.,.,.,.,.
COc1ccc(/C=C/C(=O)Nc2ccccc2)cc1OC,.,.,30,.,.,.
CC(=O)c1ccc(S(=O)(=O)NC2CC(=O)N(c3cccc(F)c3)C2)cc1 (centres undefined),.,.,.,.,.,.
Cc1ccc(NC(=O)C(C)[n+]2ccccc2)cc1[N+](=O)[O-] (centres undefined),.,.,60,.,.,.
CCSc1nnc(NC(=O)c2c(C)noc2C)s1,.,.,.,.,.,.
CCOC(=O)C(=O)Nc1ccc2c(c1)OCO2,.,.,.,.,.,/
CC(C)N(Cc1nc(-c2ccccc2)no1)C(=O)CN1C(=O)c2ccccc2C1=O,.,35.8,.,.,.,.
CC1=NN(c2cccc(F)c2)C(=O)/C1=C/c1ccc(N(C)C)cc1,.,.,32,.,.,.
CCC(C)(C)NC(=O)CN(C(=O)CCC(=O)Nc1nccs1)c1ccc2c(c1)OCCO2,.,31,.,.,.,.
CCOC(=O)c1c(NC(C)=O)sc2c(O)c(Br)cc(Br)c12,.,.,36,.,.,.
SMILES,D2 ag-1,D2 PAM-1,D2 antag,D2 ag-2,D2 PAM-2,B2AR arrestin
COc1ccc(C(=O)c2coc(-c3ccccc3C(=O)O)c2C(=O)O)cc1,.,.,.,.,.,.
CCOC(=O)c1cnc(-n2nc(C)cc2C)nc1NCCc1ccccc1,.,.,34.3,.,.,.
Cc1cccc(C)c1OC(=O)C(c1ccccc1)c1ccccc1,.,.,.,.,.,.
Cc1ccc(C)c(NC(=O)CSc2ccc(S(=O)(=O)N3CCCC3)cn2)c1,.,.,39.1,.,.,.
O=C(CCN1CCN(c2ccc([N+](=O)[O-])cc2)CC1)c1ccc(Cl)cc1,.,.,33.8,.,.,.
COc1cccc(NC(=O)C2CC(=O)N(Cc3ccco3)C2)c1 (centres undefined),.,.,37,.,.,.
CCOC(=O)c1cc2occc2n1CC(=O)NC1CCCCC1C (centres undefined),.,.,.,.,.,.
COc1ccccc1CNC(=O)CCn1c(=O)c2ccccc2n(CC(=O)Nc2ccc(C)cc2C)c1=O,/,.,/,.,/,/
CCOC(=O)c1cc(-c2ccccc2)n(CC(=O)NC(C)c2ccccc2)c1C (centres undefined),/,.,/,.,/,/
Cc1ccc(/C=C/C(=O)N2CC(=O)Nc3ccccc32)o1,.,33,.,.,.,.
CS(=O)(=O)N(CC(=O)Nc1ccc2c(c1)OCCO2)c1ccc2c(c1)OCO2,.,47.6,.,.,.,.
COc1cccc(NC(=O)CN(c2cccc(OC)c2)S(C)(=O)=O)c1,.,.,38.1,.,.,.
Cc1cc(N2CCN(C(c3ccccc3)c3ccc(Cl)cc3)CC2)n2ncnc2n1 (centres undefined),.,.,31,.,.,.
Cc1cccc(NC(=O)CCC2CCN(Cc3nccs3)CC2)c1,.,.,.,.,.,.
CCc1ccc(N2CC(C(=O)OCc3csc(CC(=O)Nc4ccccc4C)n3)CC2=O)cc1 (centres undefined),.,56,.,.,.,.
CC(O)C(O)C(O)C(O)C1NCCS1 (centres undefined),.,.,79,.,.,.
O=C(CSc1nnc(-c2ccccc2)o1)NC1CCCC1,.,.,.,.,.,.
COc1ccc(OC)c(C2C3=C(CCCC3=O)Nc3c2c(=O)n(C)c(=O)n3C)c1 (centres undefined),.,32.0,.,.,.,.
Cc1nn(C)c(C(=O)NNC(=S)NCc2ccco2)c1Br,.,.,.,.,.,.
COc1ccc2[nH]c3c(c2c1)CCn1c-3nc2sc(C(=O)Nc3ccccc3)c(C)c2c1=O,/,.,39,.,/,.
COc1ccc(OC)c(/C=C2/Sc3ccccc3C2=O)c1,.,.,.,34,.,.
CCn1cc(C(=O)OCC(=O)c2ccccc2)c(=O)c2ccc(C)nc21,.,.,.,.,.,.
COCCn1c(=O)[nH]c2cc(C(=O)NCCN3CCN(c4ccccc4F)CC3)ccc2c1=O,?,.,96,83,.,.
CC(C)c1ccccc1NC(=O)CSc1nnc(COc2ccccc2Cl)o1,/,.,/,.,/,/
O=C1CC(NS(=O)(=O)c2ccc([N+](=O)[O-])cc2)CN1c1cccc(F)c1 (centres undefined),.,42,.,.,.,.
CCOC(=O)C1(Cc2cccc(Cl)c2)CCCN(C(=O)c2cc(CC)on2)C1 (centres undefined),.,.,.,.,.,.

# Bioassay records: PubChem BioAssay, National Center for Advancing Translational Sciences (NCATS)
